Assay outcomes: PubChem BioAssay, several laboratories
Only some compounds are listed: those with a hit (about 1.7% of all), similar ones and a draw of the others.
PfHsp40 rescue: compounds rescuing yeast from Plasmodium falciparum HSP40 toxicity; S. cerevisiae expressing PfHsp40, growth rescue, ATP luminescence; growth rescue, % at 12.5 µM; hit rate 0.68% among 340,000; AID 504582; in the data active = growth rescue above about 28%, passing the limit was not always enough;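 also: yeast W303a lacking pdr1 and pdr3 grown in galactose medium; growth measured after three days at 30 °C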
Mtb hypoxia rep: inhibitors of hypoxia-regulated fluorescent reporter in Mycobacterium tuberculosis | M. tuberculosis hypoxia-regulated fluorescent reporter, fluorescence | AID 1159583 | hit rate 0.1% among 300,000 | fluorescence inhibition, % (no concentration beside the values); in the data active = fluorescence inhibition mostly above about 23%, no sharp cut-off; inactive = mostly below about 17%
CCHF vOTU inh: CCHFV vOTU protease inhibition | Pep-AMC fluorescence | inhibition, % at 11.5 µM | hit rate 0.55% among 370,000 | AID 651958; in the data active = inhibition above about 30%; also: 0% = vehicle wells with enzyme and 100% = no enzyme wells
Mtb bLac sens: beta-lactam sensitization of Mtb H37Rv; M. tuberculosis H37Rv growth with meropenem, percent inhibition; inhibition, % at 25 µM; hit rate 0.27% among 330,000; call rule not given here;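 also: growth measured after seven days incubation then overnight dye step; 0% = bacteria only wells and 100% = bacteria with antibiotic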
RecA splice inh: Mtb RecA intein splicing inhibition; cell-free RecA intein splicing, fluorescence; inhibition, % (no concentration beside the values); hit rate 0.75% among 290,000; AID 2221; in the data active = inhibition above about 30%;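 also: 0% = vehicle wells and 100% = reference inhibitor control wells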
Target sequence (P9WHJ3 whole entry, looked up, canonical isoform): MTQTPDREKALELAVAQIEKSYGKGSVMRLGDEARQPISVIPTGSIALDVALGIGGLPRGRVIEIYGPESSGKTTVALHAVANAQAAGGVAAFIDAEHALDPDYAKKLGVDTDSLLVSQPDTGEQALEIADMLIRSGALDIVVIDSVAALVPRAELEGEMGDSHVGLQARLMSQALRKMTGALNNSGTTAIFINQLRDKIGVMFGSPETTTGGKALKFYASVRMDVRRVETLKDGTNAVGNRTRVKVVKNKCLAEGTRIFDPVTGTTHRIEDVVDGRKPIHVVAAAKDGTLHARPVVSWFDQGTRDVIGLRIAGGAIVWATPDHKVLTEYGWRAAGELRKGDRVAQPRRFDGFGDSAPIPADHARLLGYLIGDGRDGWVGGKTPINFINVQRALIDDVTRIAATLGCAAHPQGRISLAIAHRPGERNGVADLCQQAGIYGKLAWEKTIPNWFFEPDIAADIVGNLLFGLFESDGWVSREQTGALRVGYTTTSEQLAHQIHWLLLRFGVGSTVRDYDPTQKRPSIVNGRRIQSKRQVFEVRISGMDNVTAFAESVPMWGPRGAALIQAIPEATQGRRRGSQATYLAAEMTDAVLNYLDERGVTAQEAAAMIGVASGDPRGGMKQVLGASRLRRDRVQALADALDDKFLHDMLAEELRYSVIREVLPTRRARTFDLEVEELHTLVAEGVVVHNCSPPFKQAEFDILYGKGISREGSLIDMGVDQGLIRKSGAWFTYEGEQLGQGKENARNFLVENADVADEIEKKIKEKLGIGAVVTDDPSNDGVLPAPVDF
* marks the source's active call; other numbers are inactive results; i = inactive; ? = inconclusive; . = no result shown.

SMILES | PfHsp40 rescue | Mtb hypoxia rep | CCHF vOTU inh | Mtb bLac sens | RecA splice inh
Cc1cccc(C(=O)NC2C(=O)NNC2c2ccc(Cl)cc2)c1 (stereo unspecified) | 0.4 | . | 16.6 | 7.5 | 91.6*
COc1ccc2c(c1)OC(c1cccc(C(F)(F)F)c1)C(OC(=O)NCCc1ccc(OC)c(OC)c1)C2=O (stereo unspecified) | . | 3.5 | . | . | .
CC1CCc2c(C(=O)Nc3ccccn3)csc2C1 (stereo unspecified) | 264.8* | 6.3 | 6.2 | 14.8 | 4.4
CN(C)C(=O)CN1c2cccc3cccc(c23)S1(=O)=O | -1.0 | 7.5 | -6.7 | 1.0 | 1.8
Nc1nc(-c2ccc3c(c2)OCCO3)cs1 | 0.1 | . | -0.9 | 94.7 | -2.0
Cc1ccccc1/C=C1\SC(=S)N(/N=C/c2cc([N+](=O)[O-])ccc2O)C1=O | 229.1* | . | 0.5 | 0.5 | -3.0
O=c1[nH]c(=S)[nH]c2c1C(c1ccc(Cl)c(Cl)c1)OC(CCc1ccccc1)C2 (stereo unspecified) | . | . | 0.3 | . | .
Fc1ccc(CSc2nnc(-c3ccccn3)o2)cc1 | -1.4 | 39.3* | -6.7 | 12.5 | -1.0
CCCCCCCCN1C(=O)[C@H](CC(=O)NCCCOCCCC)C[C@@]2(C(=O)OC)CC(C)(C)CC=C12 | . | . | 22.0 | . | .
C=CCNC(=O)C(=Cc1ccccc1OCC)NC(=O)c1ccccc1 | . | -4.5 | . | . | .
CCOC(=O)NC1Cc2ccccc2C1Sc1ccccn1 (stereo unspecified) | 53.9* | 14.1 | -3.1 | 1.9 | -2.4
COc1cc2c(cc1NC(=O)C(C)Sc1ccc(NC(C)=O)cc1)oc1ccccc12 (stereo unspecified) | 33.2* | -4.1 | 24.7 | 3.5 | -1.8
CC(=O)N1CC(=O)Nc2ccc(Br)cc2C1c1ccc(F)cc1 (stereo unspecified) | 84.6* | -2.5 | -0.6 | -9.3 | 0.4
S=C(NCc1ccco1)Nc1ccc(Oc2ccc(Cl)cc2)cc1 | 194.3* | 6.8 | 1.4 | -0.3 | 2.9
Nc1cc2c3ccccc3ccc2c2ccccc12 | 249.1* | 6.4 | -28.4 | . | .
CCN(CC)C(=O)COc1ccc(C(C)=NNC(=O)c2ccccc2Br)cc1 | . | 12.9 | . | . | .
O=C(CC1CC=CCCCCC(=O)OCC2CCCN2C1=O)NC(CO)Cc1ccccc1 (stereo unspecified) | . | 8.4 | . | . | .
COc1ccc(CN(C)C(=O)C2CCN(S(=O)(=O)c3cccs3)CC2)cc1F | 68.6* | 11.0 | 3.5 | -3.2 | .
CCN(CC)S(=O)(=O)c1ccc(N2CCN(S(=O)(=O)c3ccccc3)CC2)nc1 | -0.5 | -4.1 | 3.6 | . | -0.1
Cc1ccc(CN(C)C(=O)c2cc(COc3cccc(C(F)(F)F)c3)on2)o1 | 5.6 | 5.7 | 9.6 | ? | 15.5
COc1ccc(CC(=O)NN=C(C)CC(=O)Nc2ccc3c(c2)OCCO3)cc1OC | . | 11.8 | . | . | .
Cc1cc(Nc2ccccc2)nn1C(=O)c1ccccc1 | 238.5* | 9.8 | -1.3 | 10.9 | 4.5
Nc1c2ccccc2nc2ccccc12 | 2.0 | -0.8 | -103.2 | 72.4 | i
CN(CC(=O)Nc1ccc(OC(F)(F)F)cc1)C(=O)/C=C/c1cc2c(cc1[N+](=O)[O-])OCO2 | 0.0 | 29.6* | 7.2 | ? | .
S=C(NC1CC1)N1CCN(c2ccc(Cl)cc2)CC1 | 3.5 | 11.5 | 1.4 | -0.5 | 4.3
SMILES | PfHsp40 rescue | Mtb hypoxia rep | CCHF vOTU inh | Mtb bLac sens | RecA splice inh
Cc1c(C(=O)NCCSCc2cccc(C(F)(F)F)c2)cnn1-c1ccc(Cl)cc1 | 315.2* | 9.6 | 7.7 | 72.8 | 3.3
CCOC(=O)C1Nc2ccccc2C2C(O)C(O)CC12 (stereo unspecified) | -0.5 | 8.2 | 61.1* | 66.5 | 3.6
CCOc1cc(/C=C2\C(=N)N3N=C(S(=O)(=O)CC)SC3=NC2=O)ccc1OC(=O)c1ccco1 | -0.2 | 13.3 | 5.5 | 4.5 | 30.7*
Cc1ccc(C=NNC(=O)c2nnn(-c3nonc3N)c2CSc2ccccc2)cc1 | . | -1.4 | . | . | .
COc1ccc(C(=O)CSc2nnc(NC(=O)C3CC(=O)N(c4ccccc4)C3)s2)cc1 (stereo unspecified) | -0.3 | 2.7 | 3.9 | -0.4 | -0.6
O=C(NC(c1ccccc1)c1cc(Cl)c2cccnc2c1O)c1cccnc1 (stereo unspecified) | . | . | -7.6 | 1.6 | 5.8
O=C(c1nnsc1S(=O)c1ccc(Cl)cc1)N1CCOCC1 (stereo unspecified) | 143.1* | . | 4.4 | . | 26.1
C#CCNC(=O)C1=CC(C2CC2)CC(OCc2ccc(CO)cc2)O1 (stereo unspecified) | . | 5.6 | . | . | .
O=C(CCl)N=c1sccn1Cc1ccccc1Cl | 0.2 | . | -10.6 | 98.7 | 18.8
Cc1nc2cc(NC(=O)N3CCN(c4ccccn4)CC3)ccc2o1 | 1.2 | 13.9 | -8.8 | 1.3 | -2.8
CC1(C)Oc2ccc(NC(=O)C3COc4ccccc4O3)cc2O1 (stereo unspecified) | 40.7* | 0.2 | -13.3 | -1.6 | -0.5
O=[N+]([O-])c1ccc(-c2cnc(SC(c3ccccc3)c3ccccc3)[nH]2)cc1 | 0.8 | 1.4 | -1.9 | 1.8 | -5.5
C#CCOCCOCCOCCNc1nc(N2CCOCC2)nc(N2CCN(C(=O)C(CO)n3cc(C(N)C(C)C)nn3)CC2)n1 (stereo unspecified) | . | 10.3 | . | . | .
CCc1[nH]nc2c1C(c1ccc(C)o1)C(C#N)=C(N)O2 (stereo unspecified) | -2.1 | 2.0 | -6.1 | -10.6 | 49.2*
O=C(CNC(=O)c1ccccc1Br)NN=Cc1cccnc1 | . | 2.1 | . | . | .
CCCCCC/C(=N/O)c1ccccn1 | 161.9* | . | 10.2 | -3.1 | -0.7
CC1(C)N=C(SCC(=O)Nc2ccc(Cl)cc2Cl)C(c2ccccc2)=N1 | -0.9 | 1.2 | 3.2 | 0.3 | 32.1*
COC(=O)c1ccc(C(NC(=O)c2ccco2)[C@]2(C)CC2C2CCCCC2)cc1 (stereo partly specified) | . | -1.7 | . | . | .
CC1=NN(c2cccc([N+](=O)[O-])c2)C(=O)C1 | 0.3 | -0.3 | 12.8 | -0.3 | 84.1*
COc1ccccc1Oc1nc(C)c(C(C)=O)cc1C#N | -0.4 | 2.0 | -0.1 | 1.4 | 0.5
CN1/C(=C\C=C2/SC(=S)N(CC(=O)O)C2=O)C(C)(C)c2ccccc21 | -0.3 | 62.1* | 18.0 | 24.2 | .
Cc1ccc(C2C(C#N)=C(N)Oc3nc(-c4ccccc4)[nH]c32)o1 (stereo unspecified) | -0.6 | 11.0 | 8.3 | 2.3 | 89.4*
COc1ccccc1N(CCC#N)C(=O)CSc1nc(-c2ccccc2)cn1N | 36.2* | -1.5 | -15.5 | -8.2 | 0.8
Cc1ccc(C(=O)COC(=O)c2cccc(NC(=O)c3ccc([N+](=O)[O-])cc3[N+](=O)[O-])c2)cc1 | -0.5 | 40.6* | 5.4 | 99.7 | 2.7
CC(=O)Nc1c(S(=O)(=O)c2ccccc2)c2nc3ccccc3nc2n1Cc1ccccc1 | -0.7 | 2.3 | -133.3 | -5.2 | 0.9
SMILES | PfHsp40 rescue | Mtb hypoxia rep | CCHF vOTU inh | Mtb bLac sens | RecA splice inh
COc1ccc(COC(=O)N/N=C(\C)CC(=O)Nc2ccc(Cl)cn2)cc1 | -0.6 | . | 10.2 | 1.3 | 45.3*
O=C(CSc1nnc(-c2ccncc2)o1)Nc1nncs1 | 0.3 | 2.3 | 5.4 | 5.8 | -2.1
COc1ccc(C=NS(=O)(=O)c2cccs2)cc1 | . | 3.8 | . | . | .
CCCCCC(O)C=CC1C(O)CC(O)C1CC=CCCCC(=O)OC (stereo unspecified) | . | 5.7 | . | . | .
COc1ccc2c(c1)OC[C@H]1[C@H]2N2C(=O)c3cc(C)ccc3NC(=O)[C@@]2(C)[C@H]1c1ccccc1 | 297.4* | . | . | 25.0 | .
N#CC1=C(N)Oc2n[nH]c(-c3cccs3)c2C1C1CCCCC1 (stereo unspecified) | 6.7 | 11.7 | 12.3 | -7.4 | 18.8
Cn1cnnc1SCc1ccc(C(=O)N=Nc2c(O)n(Cc3ccc(Cl)cc3)c3ccccc23)cc1 | 5.7 | . | 3.4 | 2.0 | 2.5
O=C(CCl)Nc1cn(-c2ccccc2)nc1-c1ccc(F)cc1 | 9.8 | . | 13.8 | 99.5 | 46.2*
Oc1c(C(Nc2nccs2)c2ccc(C(F)(F)F)cc2)ccc2cccnc12 (stereo unspecified) | 84.1* | 3.1 | 0.6 | . | 5.1
